Assay results published in PubChem BioAssay (NCI).
Compounds without any hit were thinned out: in the full panel of roughly 79,000, 15% have a hit. Unmarked numbers belong to inactive results. Active and inactive are the calls of the source. Rule as the data show it: active = growth inhibition above about 70%; inactive = the rest.

Experiments:
[1] = NCI Yeast Anticancer Drug Screen. Data for the rad52 strain (AID 147);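 also: 0% = growth of vehicle-treated control cultures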; conditions: S. cerevisiae rad52 mutant growth inhibition, stronger effect = higher value
Summary of the method: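 Yeast strain carrying a DNA damage repair alteration was exposed to test compounds. Growth inhibition was measured relative to vehicle-treated controls.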

[2] = NCI Yeast Anticancer Drug Screen. Data for the wt1 strain (AID 149);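 also: 0% = growth of vehicle-treated wt1 cultures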; conditions: S. cerevisiae wt1 strain (SPY 50644) growth inhibition, stronger effect = higher value
Summary of the method: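 wt1 strain grown with compound or vehicle; inhibition taken from the growth difference.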

[3] = NCI Yeast Anticancer Drug Screen. Data for the rad50EPP+ strain (AID 151);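 also: 0% = growth of vehicle-treated control cultures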; conditions: S. cerevisiae rad50 mutant strain, stronger effect = higher value
Summary of the method: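 Yeast strain carrying rad50 alteration (rad50EPP+) exposed to compounds; growth inhibition measured relative to vehicle-treated controls.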

[4] = NCI Yeast Anticancer Drug Screen. Data for the mgt1 strain (AID 153); conditions: S. cerevisiae mgt1 mutant growth inhibition, stronger effect = higher value
Summary of the method: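 Yeast mgt1 strain (DNA repair/cell-cycle alteration panel) exposed to compounds; growth inhibition measured relative to vehicle-treated controls.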

[5] = NCI Yeast Anticancer Drug Screen. Data for the rad50 strain (AID 155);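 also: 0% = growth of vehicle-only cultures of the same strain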; conditions: S. cerevisiae rad50 strain growth inhibition, stronger effect = higher value
Summary of the method: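 DNA repair mutant yeast, compound exposure, growth read-out; inhibition is taken relative to vehicle.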

[6] = NCI Yeast Anticancer Drug Screen. Data for the mec2-1 strain (AID 157); conditions: S. cerevisiae mec2-1 strain, stronger effect = higher value
Summary of the method: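 mec2-1 yeast strain, carrying an alteration in DNA damage repair or cell cycle control, was exposed to compounds; growth inhibition was measured relative to vehicle-treated controls.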

[7] = NCI Yeast Anticancer Drug Screen. Data for the rad14 strain (AID 159);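 also: 0% = growth of vehicle-treated control cultures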; conditions: S. cerevisiae rad14 strain growth inhibition, stronger effect = higher value
Summary of the method: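 DNA repair-defective yeast, compound-exposed; % growth inhibition derived by comparison with vehicle-treated controls.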

[8] = NCI Yeast Anticancer Drug Screen. Data for the sgs1 mgt1 strain (AID 161);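 also: 0% = growth of cultures given vehicle only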; conditions: S. cerevisiae sgs1 mgt1 strain, stronger effect = higher value
Summary of the method: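 Percent growth inhibition was derived by comparing compound-exposed mutant yeast with vehicle-exposed cultures. The strain carries alterations in DNA damage repair.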

[9] = NCI Yeast Anticancer Drug Screen. Data for the CLN2oe strain (AID 163);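 also: 0% = growth of vehicle-only control cultures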; conditions: S. cerevisiae CLN2oe strain, stronger effect = higher value
Summary of the method: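 Yeast cells carrying a defined cell-cycle control alteration were exposed to test compounds. Growth inhibition was scored against vehicle-treated control cultures.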

[10] = NCI Yeast Anticancer Drug Screen. Data for the cln2 rad14 strain (AID 165);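 also: 0% = growth equal to vehicle treated cultures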; conditions: S. cerevisiae cln2 rad14 strain, stronger effect = higher value
Summary of the method: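 Yeast carrying cln2 and rad14 alterations (cell cycle control and DNA damage repair) were exposed to compounds. Growth inhibition was measured against vehicle-treated controls.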

[11] = NCI Yeast Anticancer Drug Screen. Data for the bub3 strain (AID 167); conditions: S. cerevisiae bub3 mutant strain, stronger effect = higher value
Summary of the method: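 In this screen, a yeast mutant lacking normal mitotic checkpoint function is challenged with compound. Relative growth versus vehicle gives the inhibition value.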

[12] = NCI Yeast Anticancer Drug Screen. Data for the wt2 strain (AID 169);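 also: 0% = growth of vehicle-treated yeast cultures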; conditions: S. cerevisiae wt2 strain growth inhibition, stronger effect = higher value
Summary of the method: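 Yeast cells were exposed to test compounds, and growth inhibition was measured relative to vehicle-treated controls.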

[13] = NCI Yeast Anticancer Drug Screen. Data for the mlh1 strain (AID 171);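 also: 0% = growth of vehicle-treated control cultures of the same strain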; conditions: S. cerevisiae mlh1 strain growth inhibition, stronger effect = higher value
Summary of the method: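 Yeast carrying a defined genetic alteration in DNA damage repair or cell cycle control were exposed to test compounds. Growth inhibition was measured relative to vehicle-treated controls.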

[14] = NCI Yeast Anticancer Drug Screen. Data for the sgs1 strain (AID 173);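 also: 0% = growth of vehicle-only control cultures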; conditions: S. cerevisiae sgs1 mutant, stronger effect = higher value
Summary of the method: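 Yeast mutant strains carrying defined defects in DNA damage repair or cell cycle control were exposed to test compounds. Growth inhibition was scored against vehicle-treated controls.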

[15] = NCI Yeast Anticancer Drug Screen. Data for the mlh1 rad18 strain (AID 175); conditions: S. cerevisiae mlh1 rad18 strain growth inhibition, stronger effect = higher value
Summary of the method: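 Growth inhibition of the yeast strain was measured after compound exposure and expressed relative to vehicle-treated controls. The strain carries defined defects in DNA damage repair.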

[16] = NCI Yeast Anticancer Drug Screen. Data for the rad18 strain (AID 177); conditions: S. cerevisiae rad18 mutant growth inhibition, stronger effect = higher value
Summary of the method: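 Yeast carrying a defined DNA damage repair alteration were exposed to compounds. Growth inhibition was expressed relative to vehicle-treated controls.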

[17] = at 5.0 µM (retest, dose inferred, filed as 0.5)
[18] = at 50.0 µM (retest, dose inferred, filed as 5.0)

For COC(=N)c1ccc(O)c(C)c1, which growth inhibition ([1]; at 1.2 µM) is on record?
Its growth inhibition is -3%.

What about the growth inhibition ([1]; at 3.7 µM) of the same molecule?
Its growth inhibition is -6%.

And the growth inhibition ([1]; at 11.0 µM)?
The growth inhibition was -11%.

What about the growth inhibition ([1]; at 33.0 µM) of the same molecule?
Its growth inhibition is -16%.

And the growth inhibition ([1]; at 100.0 µM)?
The growth inhibition was -5%.

What about the growth inhibition ([2]; at 1.2 µM) of the same molecule?
Its growth inhibition is -6%.

And the growth inhibition ([2]; at 3.7 µM)?
The growth inhibition was -5%.

What about the growth inhibition ([2]; at 11.0 µM) of the same molecule?
Its growth inhibition is -6%.

And the growth inhibition ([2]; at 33.0 µM)?
The growth inhibition was -5%.

And the growth inhibition ([2]; at 100.0 µM)?
Its growth inhibition is -3%.

And the growth inhibition ([3]; at 1.2 µM)?
The growth inhibition was -1%.

What about the growth inhibition ([3]; at 3.7 µM) of the same molecule?
Its growth inhibition is 1%.

And the growth inhibition ([3]; at 11.0 µM)?
The growth inhibition was 5%.

And the growth inhibition ([3]; at 33.0 µM)?
Its growth inhibition is 11%.

And the growth inhibition ([3]; at 100.0 µM)?
Its growth inhibition is 9%.

And the growth inhibition ([4]; at 1.2 µM)?
Its growth inhibition is -4%.

What about the growth inhibition ([4]; at 3.7 µM) of the same molecule?
The growth inhibition was -3%.

What about the growth inhibition ([4]; at 11.0 µM) of the same molecule?
The growth inhibition was -2%.

And the growth inhibition ([4]; at 33.0 µM)?
The growth inhibition was -3%.

And the growth inhibition ([4]; at 100.0 µM)?
Its growth inhibition is -3%.

What about the growth inhibition ([5]; at 1.2 µM) of the same molecule?
The growth inhibition was -7%.

And the growth inhibition ([5]; at 3.7 µM)?
Its growth inhibition is -19%.

And the growth inhibition [5, 17]?
Its growth inhibition is -138%.

What about the growth inhibition ([5]; at 11.0 µM) of the same molecule?
The growth inhibition was -6%.

What about the growth inhibition ([5]; at 33.0 µM) of the same molecule?
Its growth inhibition is 7%.

And the growth inhibition [5, 18]?
The growth inhibition was 10%.

And the growth inhibition ([5]; at 50.0 µM)?
The growth inhibition was 50.4%.

And the growth inhibition ([5]; at 100.0 µM)?
The growth inhibition was 3%.

What about the growth inhibition ([6]; at 1.2 µM) of the same molecule?
Its growth inhibition is 0%.

And the growth inhibition ([6]; at 3.7 µM)?
The growth inhibition was 0%.

And the growth inhibition [6, 17]?
Its growth inhibition is -46%.

And the growth inhibition ([6]; at 11.0 µM)?
The growth inhibition was -1%.

And the growth inhibition ([6]; at 33.0 µM)?
The growth inhibition was 1%.

And the growth inhibition [6, 18]?
The growth inhibition was -21%.

And the growth inhibition ([6]; at 50.0 µM)?
The growth inhibition was 2.2%.

And the growth inhibition ([6]; at 100.0 µM)?
The growth inhibition was 1%.

And the growth inhibition ([7]; at 1.2 µM)?
The growth inhibition was -3%.

What about the growth inhibition ([7]; at 3.7 µM) of the same molecule?
Its growth inhibition is 0%.

What about the growth inhibition ([7]; at 11.0 µM) of the same molecule?
The growth inhibition was -2%.

And the growth inhibition ([7]; at 33.0 µM)?
Its growth inhibition is -4%.

And the growth inhibition ([7]; at 100.0 µM)?
Its growth inhibition is -1%.

And the growth inhibition [8, 17]?
Its growth inhibition is -53%.

What about the growth inhibition [8, 18] of the same molecule?
The growth inhibition was -40%.

And the growth inhibition ([8]; at 50.0 µM)?
Its growth inhibition is -8.2%.

And the growth inhibition ([9]; at 1.2 µM)?
Its growth inhibition is -2%.

What about the growth inhibition ([9]; at 3.7 µM) of the same molecule?
The growth inhibition was 3%.

And the growth inhibition ([9]; at 11.0 µM)?
Its growth inhibition is 0%.

And the growth inhibition ([9]; at 33.0 µM)?
Its growth inhibition is -3%.

And the growth inhibition ([9]; at 100.0 µM)?
The growth inhibition was -6%.

And the growth inhibition [10, 17]?
Its growth inhibition is -52%.

What about the growth inhibition [10, 18] of the same molecule?
Its growth inhibition is -22%.

And the growth inhibition ([10]; at 50.0 µM)?
The growth inhibition was -38.2%.

And the growth inhibition ([11]; at 1.2 µM)?
Its growth inhibition is -3%.

And the growth inhibition ([11]; at 3.7 µM)?
The growth inhibition was -5%.

What about the growth inhibition [11, 17] of the same molecule?
Its growth inhibition is -61%.

What about the growth inhibition ([11]; at 11.0 µM) of the same molecule?
Its growth inhibition is 0%.

And the growth inhibition ([11]; at 33.0 µM)?
The growth inhibition was -2%.

And the growth inhibition [11, 18]?
Its growth inhibition is 78% (active).

And the growth inhibition ([11]; at 50.0 µM)?
The growth inhibition was 5.2%.

And the growth inhibition ([11]; at 100.0 µM)?
Its growth inhibition is 4%.

What about the growth inhibition ([12]; at 1.2 µM) of the same molecule?
The growth inhibition was -2%.

What about the growth inhibition ([12]; at 3.7 µM) of the same molecule?
Its growth inhibition is 0%.

What about the growth inhibition ([12]; at 11.0 µM) of the same molecule?
The growth inhibition was -2%.

What about the growth inhibition ([12]; at 33.0 µM) of the same molecule?
The growth inhibition was -4%.

And the growth inhibition ([12]; at 100.0 µM)?
The growth inhibition was -1%.

And the growth inhibition ([13]; at 1.2 µM)?
Its growth inhibition is 6%.

What about the growth inhibition ([13]; at 3.7 µM) of the same molecule?
The growth inhibition was -6%.

And the growth inhibition ([13]; at 11.0 µM)?
Its growth inhibition is -7%.

What about the growth inhibition ([13]; at 33.0 µM) of the same molecule?
The growth inhibition was -7%.

And the growth inhibition ([13]; at 100.0 µM)?
The growth inhibition was -7%.

And the growth inhibition ([14]; at 1.2 µM)?
The growth inhibition was -1%.

And the growth inhibition ([14]; at 3.7 µM)?
Its growth inhibition is -1%.

What about the growth inhibition ([14]; at 11.0 µM) of the same molecule?
The growth inhibition was -1%.

What about the growth inhibition ([14]; at 33.0 µM) of the same molecule?
The growth inhibition was -2%.

And the growth inhibition ([14]; at 100.0 µM)?
The growth inhibition was -2%.

And the growth inhibition [15, 17]?
The growth inhibition was -123%.

And the growth inhibition [15, 18]?
Its growth inhibition is -74%.

What about the growth inhibition ([15]; at 50.0 µM) of the same molecule?
The growth inhibition was -6.9%.

What about the growth inhibition ([16]; at 1.2 µM) of the same molecule?
The growth inhibition was -2%.

And the growth inhibition ([16]; at 3.7 µM)?
Its growth inhibition is -1%.

And the growth inhibition ([16]; at 11.0 µM)?
Its growth inhibition is 1%.

And the growth inhibition ([16]; at 33.0 µM)?
Its growth inhibition is 3%.

What about the growth inhibition ([16]; at 100.0 µM) of the same molecule?
The growth inhibition was 8%.
